# In all, about 48,000 compounds went through this assay and about 13,000 (27%) showed an effect of 50% or more. The list shows a part of the results.
# Test system: Wolbachia pipientis
# Assay: Anti-Wolbachia Cell-Based Screen
# Format: functional
# Parameters: scale not given: in the data most compounds retested in dose-response had high values
# Conditions: 5 µM
row,Compound,Percent Effect [%]
1,Cc1nc(CNC(=O)c2oc3ccccc3c2CN(C)C)oc1C,12.17
2,O=C(O)C(F)(F)F.O=C(c1cnc2ccccc2c1)N1CCC2(CCN2c2ncccn2)C1 (configuration not stated),69.16
3,Cc1oc(-c2ccoc2)nc1CN1CCC[C@H]1CO,2.013
4,c1ccc(-c2cnc(CNC3CCc4ncnn4C3)o2)cc1 (configuration not stated),7.622
5,O=C(NC1CCN(c2ccccc2OC(F)F)C1)c1c[nH]nn1 (configuration not stated),107.7
6,COc1ncccc1C1CC(=O)NCc2nc3sccn3c21 (configuration not stated),-19.07
7,CS(=O)(=O)N1CCC(C(=O)NC(Cc2ccsc2)c2ccccn2)CC1 (configuration not stated),-12.55
8,c1csc(-c2nc(CNC3CCc4ncnn4C3)cs2)c1 (configuration not stated),-10.85
9,CN(C)C[C@H]1OC[C@@H]2CCN(S(=O)(=O)c3cccs3)C[C@@H]21.O=C(O)C(F)(F)F,-5.421
10,Cc1ccc(Cl)cc1NC(=O)C1CC(=O)N(Cc2ccccn2)C1 (configuration not stated),-6.487
11,CC(=O)N1CCc2c(nc(N(C)C)nc2NCCc2cccs2)C1,30.52
12,CC(CS(C)(=O)=O)N(C(=O)CCc1ccc(Cl)s1)C1CC1 (configuration not stated),-4.139
13,CSCCCNc1nccc(-c2cc(C(=O)O)ccn2)n1,-11.9
14,Cc1cnn(CC2CN(Cc3nc4cccnc4[nH]3)CCO2)c1 (configuration not stated),117.2
15,CSc1ccccc1CN1C[C@H]2C(=O)N(CC3CC3)C[C@@]2(C(=O)O)C1,6.148
16,c1csc(-c2noc(C3CCCOC3)n2)c1 (configuration not stated),-23.77
17,CCCN1CCCn2nc(CNC(=O)CC3CCS(=O)(=O)C3)cc2C1 (configuration not stated),-3.917
18,CN(C)Cc1nc(-n2cnc(C(=O)NCC3CC3)c2)n2ccccc12,123.3
19,O=C(NCCn1ccnc1)c1csc(Br)c1,7.312
20,O=C(CCCNCc1ccc(Cl)c2cccnc12)NC1CC1,-3.748
21,CNC1CCN(C2CCN(c3ccc(-c4ccco4)cc3)CC2)CC1,-8.193
22,CCS(=O)(=O)Nc1ccc2c(c1)OCC(C)(C)C(=O)N2C,121.3
23,Cc1ccc(C(=O)N2C[C@@H]3[C@@H](C2)OCC(=O)N3Cc2cccnc2)o1.O=C(O)C(F)(F)F,-3.343

row,Compound,Percent Effect [%]
1,c1cc(CN2CCCC2)cc(-n2ccnc2-c2ccncc2)c1,-6.612
2,CN(Cc1ccc(F)cc1)C(=O)CN1CCCC(Cn2cncn2)C1 (configuration not stated),-5.404
3,Cc1ccc2c(c1)OC(C)CN2C(=O)Cc1ccc(C)nc1 (configuration not stated),-1.859
4,Cc1nc(C2(NCc3ccc(C#N)cc3F)CCCC2)no1,14.6
5,Cn1ccnc1-c1cccc(NC(=O)NCCCN2CCOCC2)c1,9.655
6,CNC(=O)[C@@H]1C[C@@H]2CCN(Cc3ccoc3)C[C@H]2O1,103.1
7,CC(c1ccc(Cl)cc1)N1CCN(CCCS(N)(=O)=O)CC1 (configuration not stated),8.4
8,COCCNC(=O)[C@H]1C[C@@H]2CCN(c3ncccn3)C[C@H]2O1.O=C(O)C(F)(F)F,108.2
9,CN(CC1(CO)CCCC1)[C@@H]1c2ccccc2C2(CCNCC2)[C@H]1O,6.987
10,Cc1cccc2c1nc1n2[C@@H](CNC(=O)c2ccncc2)COC1,-9.503
11,CCN(c1ccc(C(=O)Nc2c(C)nn(C(C)C)c2C)cc1)C(C)C,-6.116
12,Cc1cccc(-c2noc([C@@H]3C[C@@H](O)CN3Cc3ccc(CO)o3)n2)c1,5.801
13,Cn1cc(C(=O)Nc2ccnc(Oc3ccccc3)c2)ccc1=O,-17.65
14,COc1ccc(C2(NCc3noc(C4CC4)n3)CCOCC2)cc1,-5.013
15,Cc1nc(C)c(COc2ccc(S(=O)(=O)N(C)C)cc2)s1,94.55
16,Cc1cc(CN(C)C2CCN(c3cccc(-c4cscn4)c3)CC2)on1,-19.07
17,CCCS(=O)(=O)N1CCC2(CC1)COCCN(C(C)=O)C2,-12.8
18,Cc1cc2nc(C(C)C)cc(N[C@H](C(N)=O)C(C)C)n2n1,-8.312
19,CC(C)CN1CCC(C(=O)Nc2cc(C(F)(F)F)c[nH]c2=O)CC1,-2.2
20,CCCC(C(=O)NC1CCN(S(C)(=O)=O)CC1)c1ccccc1 (configuration not stated),-7.418
21,O=C(CCc1ccccc1)NCC1CCN(Cc2cccs2)CC1,102.9
22,CCCn1[nH]cc/c1=N\C(=O)CN1CCCC1c1cccn1C (configuration not stated),-13.94
23,CC(C)Oc1ncnc2c1CCN(Cc1cccs1)CC2,10.07

row,Compound,Percent Effect [%]
1,Cc1nc(-c2ccc(CC(=O)N3CCN(C(=O)C4CC4)CC3)cc2)cs1,16.03
2,Cc1ccccc1SCC(=O)N[C@H]1CC[C@H](n2cnnc2)CC1,-8.466
3,O=c1c2ccccc2nc2n1CCN(Cc1cccs1)CC2,-4.199
4,CN(C(=O)CSc1ncc[nH]1)c1ccccc1,93.6
5,CC(C)CN1C(=O)CO[C@@H]2CN(C(=O)C3CCOC3)C[C@H]21 (some centres not stated),-11.41
6,COCC(=O)N1CCC2(CC1)CC(CC(=O)NC1CC1)c1ccccc12 (configuration not stated),-16.01
7,Cc1noc2ncnc(N3CCC(O)(Cn4ccnc4)CC3)c12,-11.6
8,CCc1nc(CN2CCCN(C(=O)COCC3CC3)CC2)cs1,-1.235
9,CC(=O)N(Cc1noc(C2CC2)n1)C1CCN(Cc2cc(C)on2)C1 (configuration not stated),124.1
10,O=C([C@H]1C[C@@H]2CN(c3ncc(F)cn3)C[C@H]1O2)N1CCOCC1,99.35
11,O=C(c1cnc(-c2cccs2)s1)N1CCCN2CCCC2C1 (configuration not stated),13.8
12,CCS(=O)(=O)N1Cc2cncn2CC(C(=O)NCC2CC2)C1 (configuration not stated),119.2
13,CCSc1ccc(C(=O)N2CCC3(CCC(=O)N(C)C3)CC2)s1,103.4
14,Cc1ccccc1C(CC(=O)N1CCc2sccc2C1)NC(N)=O (configuration not stated),98.58
15,CNS(=O)(=O)c1cccc(C(C)NCc2ccsc2)c1 (configuration not stated),-13.31
16,CC(C)c1cc(C(=O)N2C[C@H]3CC[C@@H]2CN(Cc2cccnc2)C3)no1,0.5633
17,CCc1nc(CNC2CCN(c3ccc(OC)cc3)CC2)cs1,-5.711
18,COc1cccc(NC(C(N)=O)c2ccc(Br)cc2)c1 (configuration not stated),1.947
19,Cc1noc(C)c1CNCC1COCc2c(-c3ccsc3)nnn2C1.O=C(O)C(F)(F)F (configuration not stated),0.4259
20,O=C(NC(c1ccc(Cl)cc1)C(F)(F)F)c1nc(=O)[nH][nH]1 (configuration not stated),-8.616
21,CCOCCN1CCN(c2ncccc2C#N)CC1CC (configuration not stated),98.03

# — ChEMBL document CHEMBL3988442, “University of Dundee, Small-Polar-MMV Screening Library” (2021)
